In PubChem BioAssay (NCI):
Compounds without any hit were thinned out: in the full panel of roughly 79,000, 15% have a hit. Calls of active or inactive are those of the source. Cut-off read from the data, not from the text of the source: active = growth inhibition above about 70%; inactive = the rest.

Experiments:
[1] = NCI Yeast Anticancer Drug Screen. Data for the rad52 strain (AID 147);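 note: 0% = growth of vehicle-treated control cultures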; conditions: S. cerevisiae rad52 mutant growth inhibition, hits give high values
In short: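 Screen used a yeast mutant impaired in DNA repair. After compound exposure, growth was measured. Values reflect inhibition compared with vehicle-treated cells.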

[2] = NCI Yeast Anticancer Drug Screen. Data for the wt1 strain (AID 149);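 note: 0% = growth of vehicle-treated wt1 cultures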; conditions: S. cerevisiae wt1 strain (SPY 50644) growth inhibition, hits give high values
In short: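 Readout: yeast growth inhibition, normalised to vehicle controls, in the wt1 strain exposed to test compounds.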

[3] = NCI Yeast Anticancer Drug Screen. Data for the rad50EPP+ strain (AID 151);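 note: 0% = growth of vehicle-treated control cultures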; conditions: S. cerevisiae rad50 mutant strain, hits give high values
In short: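 Exposing the rad50EPP+ strain to each compound, growth was compared with vehicle-only cultures to give inhibition.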

[4] = NCI Yeast Anticancer Drug Screen. Data for the rad50 strain (AID 155);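 note: 0% = growth of vehicle-only cultures of the same strain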; conditions: S. cerevisiae rad50 strain growth inhibition, hits give high values
In short: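 Compounds were tested on a yeast strain with an engineered DNA damage repair alteration; the reported value is growth inhibition normalised to vehicle treatment.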

[5] = NCI Yeast Anticancer Drug Screen. Data for the mec2-1 strain (AID 157); conditions: S. cerevisiae mec2-1 strain, hits give high values
In short: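 Readout is yeast growth inhibition, normalised to vehicle-treated controls, in the mec2-1 strain exposed to compound.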

[6] = NCI Yeast Anticancer Drug Screen. Data for the rad14 strain (AID 159);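 note: 0% = growth of vehicle-treated control cultures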; conditions: S. cerevisiae rad14 strain growth inhibition, hits give high values
In short: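 Compound-treated yeast with a defined DNA-repair lesion; growth inhibition normalised to vehicle-treated cultures.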

[7] = NCI Yeast Anticancer Drug Screen. Data for the sgs1 mgt1 strain (AID 161);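 note: 0% = growth of cultures given vehicle only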; conditions: S. cerevisiae sgs1 mgt1 strain, hits give high values
In short: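 This yeast growth screen uses a strain with defined DNA-repair lesions; compound-treated growth is compared with vehicle-treated growth.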

[8] = NCI Yeast Anticancer Drug Screen. Data for the CLN2oe strain (AID 163);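 note: 0% = growth of vehicle-only control cultures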; conditions: S. cerevisiae CLN2oe strain, hits give high values
In short: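 Values reflect how much compound exposure reduced yeast growth, referenced to vehicle-exposed cells. Assay organism is a strain with a defined genetic change affecting cell-cycle control.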

[9] = NCI Yeast Anticancer Drug Screen. Data for the cln2 rad14 strain (AID 165);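 note: 0% = growth equal to vehicle treated cultures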; conditions: S. cerevisiae cln2 rad14 strain, hits give high values
In short: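 Relative to vehicle controls, growth inhibition of compound-treated cln2 rad14 yeast was recorded.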

[10] = NCI Yeast Anticancer Drug Screen. Data for the bub3 strain (AID 167); conditions: S. cerevisiae bub3 mutant strain, hits give high values
In short: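 Growth of a checkpoint-deficient yeast mutant is measured after compound exposure. Values represent inhibition relative to vehicle.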

[11] = NCI Yeast Anticancer Drug Screen. Data for the wt2 strain (AID 169);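 note: 0% = growth of vehicle-treated yeast cultures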; conditions: S. cerevisiae wt2 strain growth inhibition, hits give high values
In short: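 Values express reduction in yeast growth under compound treatment, referenced to vehicle-treated cells.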

[12] = NCI Yeast Anticancer Drug Screen. Data for the mlh1 strain (AID 171);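 note: 0% = growth of vehicle-treated control cultures of the same strain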; conditions: S. cerevisiae mlh1 strain growth inhibition, hits give high values
In short: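 Steps: expose the defined-mutant yeast strain to compound; expose a parallel culture to vehicle; measure growth; express compound effect as inhibition relative to the vehicle culture.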

[13] = NCI Yeast Anticancer Drug Screen. Data for the sgs1 strain (AID 173);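 note: 0% = growth of vehicle-only control cultures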; conditions: S. cerevisiae sgs1 mutant, hits give high values
In short: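 Treat defined-mutant yeast with compound; measure growth; calculate inhibition relative to vehicle-treated cells.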

[14] = NCI Yeast Anticancer Drug Screen. Data for the mlh1 rad18 strain (AID 175); conditions: S. cerevisiae mlh1 rad18 strain growth inhibition, hits give high values
In short: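 Test agents were incubated with a yeast strain of defined genotype (DNA damage repair defect). Inhibition of growth was derived by comparison with vehicle-exposed cultures.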

[15] = NCI Yeast Anticancer Drug Screen. Data for the rad18 strain (AID 177); conditions: S. cerevisiae rad18 mutant growth inhibition, hits give high values
In short: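 A genetically defined yeast mutant impaired in DNA damage repair was treated with test compounds, then its growth was measured against cultures receiving vehicle alone.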

[16] = at 5.0 µM (retest, dose inferred, filed as 0.5)
[17] = at 50.0 µM (retest, dose inferred, filed as 5.0)

Measured: growth inhibition

COC(=O)c1ccc2c(c1)Cc1ccccc1-2
inactive: [1]; at 1.2 µM -1% | [1]; at 3.7 µM 5% | [1]; at 11.0 µM 11% | [1]; at 33.0 µM 19% | [1]; at 100.0 µM 28% | [2]; at 1.2 µM -3% | [2]; at 3.7 µM -5% | [2]; at 11.0 µM -3% | [2]; at 33.0 µM -2% | [2]; at 100.0 µM -2% | [3]; at 1.2 µM 2% | [3]; at 3.7 µM 10% | [3]; at 11.0 µM 25% | [3]; at 33.0 µM 39% | [3]; at 100.0 µM 43% | [4]; at 1.2 µM 2% | [4]; at 3.7 µM 10% | [4]; [16] 0% | [4]; at 11.0 µM 13% | [4]; at 33.0 µM 12% | [4]; [17] -11% | [4]; at 100.0 µM 32% | [5]; at 1.2 µM -4% | [5]; at 3.7 µM 1% | [5]; [16] -12% | [5]; at 11.0 µM -12% | [5]; at 33.0 µM -3% | [5]; [17] -4% | [5]; at 50.0 µM 39% | [5]; at 100.0 µM 1% | [6]; at 1.2 µM -3% | [6]; at 3.7 µM -6% | [6]; at 11.0 µM -4% | [6]; at 33.0 µM -3% | [6]; at 100.0 µM -6% | [7]; [16] -5% | [7]; [17] -4% | [7]; at 50.0 µM 46.9% | [8]; at 1.2 µM -1% | [8]; at 3.7 µM 0% | [8]; at 11.0 µM -4% | [8]; at 33.0 µM -3% | [8]; at 100.0 µM -11% | [9]; [16] 35% | [9]; [17] 0% | [9]; at 50.0 µM 29.4% | [10]; at 1.2 µM -7% | [10]; at 3.7 µM -7% | [10]; [16] 0% | [10]; at 11.0 µM 3% | [10]; at 33.0 µM 3% | [10]; [17] -1% | [10]; at 50.0 µM 41.2% | [10]; at 100.0 µM 19% | [11]; at 1.2 µM -3% | [11]; at 3.7 µM -2% | [11]; at 11.0 µM -4% | [11]; at 33.0 µM 3% | [11]; at 100.0 µM 28% | [12]; at 1.2 µM -3% | [12]; at 3.7 µM 9% | [12]; at 11.0 µM 2% | [12]; at 33.0 µM -11% | [12]; at 100.0 µM 8% | [13]; at 1.2 µM -3% | [13]; at 3.7 µM -4% | [13]; at 11.0 µM -1% | [13]; at 33.0 µM 3% | [13]; at 100.0 µM 17% | [14]; [16] -2% | [14]; [17] 6% | [14]; at 50.0 µM 45.6% | [15]; at 1.2 µM -1% | [15]; at 3.7 µM 1% | [15]; at 11.0 µM 6% | [15]; at 33.0 µM 4% | [15]; at 100.0 µM 9%
active: [4]; at 50.0 µM 72.5%

CCCCCCCCCCCCCC(=O)OC(C)CCC1CCCO1 (stereo unspecified)
inactive: [1]; at 1.2 µM -2% | [1]; at 3.7 µM 0% | [1]; at 11.0 µM 2% | [1]; at 33.0 µM 1% | [1]; at 100.0 µM -8% | [2]; at 1.2 µM -3% | [2]; at 3.7 µM -2% | [2]; at 11.0 µM -1% | [2]; at 33.0 µM -1% | [2]; at 100.0 µM -3% | [3]; at 1.2 µM 2% | [3]; at 3.7 µM 2% | [3]; at 11.0 µM -2% | [3]; at 33.0 µM -4% | [3]; at 100.0 µM -6% | [4]; at 1.2 µM 1% | [4]; at 3.7 µM 0% | [4]; [16] 3% | [4]; at 11.0 µM 0% | [4]; at 33.0 µM -7% | [4]; [17] 15% | [4]; at 50.0 µM 19.4% | [4]; at 100.0 µM -4% | [5]; at 1.2 µM 0% | [5]; at 3.7 µM -1% | [5]; [16] 13% | [5]; at 11.0 µM -6% | [5]; at 33.0 µM 1% | [5]; [17] 5% | [5]; at 50.0 µM 23.5% | [5]; at 100.0 µM -1% | [6]; at 1.2 µM -2% | [6]; at 3.7 µM -6% | [6]; at 11.0 µM 0% | [6]; at 33.0 µM 3% | [6]; at 100.0 µM -4% | [7]; [16] 3% | [7]; [17] 25% | [7]; at 50.0 µM 13.2% | [8]; at 1.2 µM 1% | [8]; at 3.7 µM 2% | [8]; at 11.0 µM 2% | [8]; at 33.0 µM 4% | [8]; at 100.0 µM 14% | [9]; [17] 39% | [9]; at 50.0 µM 37.1% | [10]; at 1.2 µM 1% | [10]; at 3.7 µM -1% | [10]; [16] 31% | [10]; at 11.0 µM -1% | [10]; at 33.0 µM -1% | [10]; [17] 1% | [10]; at 50.0 µM 34.6% | [10]; at 100.0 µM -1% | [11]; at 1.2 µM -3% | [11]; at 3.7 µM -3% | [11]; at 11.0 µM -2% | [11]; at 33.0 µM -3% | [11]; at 100.0 µM -6% | [12]; at 1.2 µM -1% | [12]; at 3.7 µM 3% | [12]; at 11.0 µM 2% | [12]; at 33.0 µM 3% | [12]; at 100.0 µM 4% | [13]; at 1.2 µM -1% | [13]; at 3.7 µM 1% | [13]; at 11.0 µM 1% | [13]; at 33.0 µM 3% | [13]; at 100.0 µM 1% | [14]; [16] -2% | [14]; [17] 37% | [14]; at 50.0 µM 20.8% | [15]; at 1.2 µM 0% | [15]; at 3.7 µM 1% | [15]; at 11.0 µM -3% | [15]; at 33.0 µM -4% | [15]; at 100.0 µM -5%
active: [9]; [16] 81%
